# A selection: hits, their analogues and other compounds. The true share with any hit is near 2.3%.
# MBD2 DNA inh: inhibitors of MBD2 binding to methylated DNA, primary screen, biochemical, TR-FRET, DNA-binding domain, human | Methyl-CpG-binding domain protein 2 (Homo sapiens), Q9UBB5 | MBD2 binding to methylated oligonucleotide | inhibition, % at 4.4 µM | 0.31% of 370,000 active; in the data active = inhibition above about 13%
# LEDGF integ inh: blockers of LEDGF/p75-dependent integrase strand transfer – biochemical, TR-FRET, high throughput, primary screen; inhibition, % at 3.7 µM; 0.64% of 370,000 active; TR-FRET IN-LEDGF/p75 DNA integration, Eu/Cy5; HIV-1 integrase (with human LEDGF/p75);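 active = inhibition above the screen-wide mean plus 3 SD, cut at about 13% in these data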;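 also: signal is the Cy5 over europium emission ratio at 671 and 618 nm; 0% = plate median of compound wells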
# PLC-gamma1 inh: PLC-gamma1 enzyme inhibitors, primary screen, biochemical, fluorescence, purified enzyme; 1-phosphatidylinositol 4,5-bisphosphate phosphodiesterase gamma-1 (Homo sapiens), P19174; fluorogenic substrate; inhibition, % at 12.2 µM; 0.84% of 370,000 active; in the data active = inhibition above about 9.5%
# PLC-beta3 inh: human PLC-beta3 inhibitors, primary screen, biochemical, fluorescence; 1-phosphatidylinositol 4,5-bisphosphate phosphodiesterase beta-3 (Homo sapiens), Q01970; Purified PLC-beta3, fluorogenic substrate; inhibition, % at 12.2 µM; 0.18% of 370,000 active; in the data active = inhibition above about 11%;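 also: 0% = median of compound wells on plate and 100% = full blocker control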
# UHRF1 binding: UHRF1 methylated DNA binding inhibitors, primary screen, counter-screen for MBD2 inhibitor project, biochemical, TR-FRET, human UHRF1, single concentration | E3 ubiquitin-protein ligase UHRF1 (Homo sapiens), Q96T88 | UHRF1 binding to methylated oligo | inhibition, % at 4.4 µM | 0.75% of 370,000 active | AID 687016, 2013;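 also: UHRF1 SRA domain binding a hemimethylated CpG hairpin DNA probe; 0% = median of test compound wells and 100% = reference inhibitor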
# UHRF1 DNA bind: UHRF1 methylated DNA binding inhibitors, counter-screen for MBD2 inhibitor project, biochemical, TR-FRET, human UHRF1. shares compounds with MBD2 DNA inh. UHRF1 binding to methylated oligonucleotide. inhibition, % at 4.4 µM. 25% of 1,000 active;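 also: UHRF1 SRA domain binding a labeled hemimethylated CpG hairpin DNA; 0% = vehicle only and 100% = reference inhibitor with vehicle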
# MBD2 DBD conf: inhibitors of MBD2 binding to methylated DNA, confirmation, biochemical, TR-FRET, DNA-binding domain, human; inhibition, % at 4.4 µM; TR-FRET MBD2-DBD binding to methylated oligonucleotide; AID 720531, 2013; shares compounds with MBD2 DNA inh; 26% of 1,000 active; in the data active = inhibition above about 14%
# Numbers without * were called inactive; i = inactive; . = no result shown. Rule as the data show it, unless noted: active = inhibition above about 21%; inactive = the rest.
SMILES,MBD2 DNA inh,LEDGF integ inh,PLC-gamma1 inh,PLC-beta3 inh,UHRF1 binding,UHRF1 DNA bind,MBD2 DBD conf
CC(=O)c1c(C)[nH]c(C(=O)OCC(=O)Nc2ccc(C)cc2[N+](=O)[O-])c1C,1,-5,6,3,3,.,.
Cc1ccc(SCCN2CCC(C(C)(C)C)CCC2=O)cc1 (configuration not stated),14*,12,4,6,30*,5,4
O=C(CCc1ccccc1)N[C@H]1[C@H](OCc2ccccc2)CCC[C@@]12C(=O)N(Cc1ccccc1)c1ccc(-c3ccsc3)cc12,15*,2,3,1,17,15,9
C=C(C)Cn1c(COc2ccccc2)nnc1SCC(=O)O,15*,2,0,2,0,4,3
COc1ccc(Cl)cc1Nc1nc(NCCO)nc(N2CCCCC2)n1,-4,-1,3,4,-7,.,.
Cc1c[n+]([O-])n(-c2ccc(C(=O)O)cc2)n1,15*,-4,5,-2,21,10,6
Cc1ccc(S(=O)(=O)n2cnc3cc([N+](=O)[O-])ccc32)cc1C,14*,3,6,8,1,6,4
CCCCCCC(=O)Nc1ccc(Br)cn1,-2,2,3,-1,0,.,.
CCN1C(=O)CC(N2CCC(C(=O)N3CCOCC3)CC2)C1=O (configuration not stated),15*,1,1,1,23*,8,3
O=C(NCc1ccccn1)c1c(-c2ccccc2)sc2ccccc12,16*,-3,0,-3,22*,10,7
O=C(NC1CCCCN(Cc2ccc(OC(F)(F)F)cc2)C1=O)c1cccc(C(F)(F)F)c1 (configuration not stated),1,-2,-1,-5,0,.,.
CCN(Cc1nc(-c2ccccc2)no1)C(=O)c1ccoc1C,1,-1,-1,-7,5,.,.
C=C(C)C(=O)Nc1cccc(C2=NOC3(C2)C[C@H](C(N)=O)N(C(=O)c2ccccc2C(=O)c2ccccc2)C3)c1 (some centres not stated),31*,12,2,0,80*,67*,42*
COC(=O)Cc1nnn2c1[C@H](C)[C@H](c1cccc(OC)c1OC)OCC2,16*,11,1,5,26*,6,3
Cc1ccc(OCC(=O)Nc2ccc(S(=O)(=O)N3CCCCC3)cc2)c([N+](=O)[O-])n1,5,0,2,3,-3,.,.
O=C(NCCc1nc2ccccc2n1CCOc1ccc2cccnc2c1)C1CCCCC1,0,-1,3,3,1,.,.
CCCCC1CCC(C(=O)N(CCOC)c2c(N)n(CC(C)C)c(=O)[nH]c2=O)CC1 (configuration not stated),-2,3,14*,2,2,.,.
Cc1cc(C)c2c(CN3CCCC3)cc(=O)oc2c1,2,-3,-1,-4,0,.,.
O=C(CCNC(=O)c1ccc(Br)cc1)Nc1cccc(S(=O)(=O)N2CCCC2)c1,9,-4,3,-3,36*,.,.
Cn1c(SCC(=O)NCc2ccco2)nnc1-c1ccccc1,0,0,-2,1,-1,.,.
COc1cc2c(cc1OC)CN(C(=O)CCOc1ccccc1C)CC2,14*,-4,-1,-8,1,3,1
Cc1ccc(S(=O)(=O)N2CCOCC2)cc1C(=O)OCC(=O)NCc1ccc2c(c1)OCO2,16*,-3,-1,-5,33*,6,2
COc1ccc(Br)c(C(=O)Nc2nc3ccccc3[nH]2)c1,36*,7,6,-2,2,10,2
O=c1oc(-c2cccs2)nc2sc3c(c12)CCC3,1,0,-12,-15,-4,.,.
C/C=C/C(=O)Nc1cccc(C2=NOC3(C2)C[C@@H](C(N)=O)N(C(=O)c2cc([N+](=O)[O-])cc([N+](=O)[O-])c2)C3)c1 (some centres not stated),16*,-1,1,1,3,2,3
SMILES,MBD2 DNA inh,LEDGF integ inh,PLC-gamma1 inh,PLC-beta3 inh,UHRF1 binding,UHRF1 DNA bind,MBD2 DBD conf
CC(=O)C1C(c2ccc(F)c(F)c2)NC(=O)NC1(O)C(F)(F)F (configuration not stated),24*,-5,1,-4,3,5,0
O=C1C=C(c2ccoc2)N2CCC[C@H]2C1,36*,-4,-11,-15,-5,9,1
CCCn1nnc(NC(=O)COc2ccc(Cl)cc2)n1,14*,1,1,-1,23*,6,2
COC(=O)C1=C(C)N(C2CCCCC2)C(=O)/C1=C\c1cccs1,-4,-1,3,-2,53*,.,.
C=CCN(CC#CC1=CCCCC1)Cc1ccc(OC)cc1OC,-1,3,0,2,-1,.,.
CC(C)C[C@@H](NC(=O)OC(C)(C)C)C(=O)N1O[C@]23C=C[C@]14C[C@@H](O)CC[C@]4(C)C2CC[C@]1(C)[C@@H]([C@H](C)/C=C/[C@H](C)C(C)C)CC[C@H]13 (some centres not stated),0,0,2,1,-3,.,.
C=CCCC(=O)N[C@H]1CC[C@@]23CCCN2C(=O)CCC[C@H]3[C@H]1CCC,0,-1,4,4,2,.,.
CCCCOCCCNC(=O)C[C@H]1C[C@@]2(C(=O)OC)C(=C[C@H](C3CCCC3)O[C@@H]2C)N(Cc2cccc3ccccc23)C1=O,-4,-3,1,5,2,.,.
COc1ccc(COC(=O)c2cccc(S(=O)(=O)N3CCCC3)c2)cc1F,-4,0,1,-6,-4,.,.
CN(C)C(=O)c1cccc(-c2cnc3c(NC=O)cc(-c4ccccc4N(C)C)cn23)c1,36*,5,i,i,-6,-10,30*
